# Bioassay records (PubChem BioAssay)
# Only some compounds are listed: those with a hit (about 7.6% of all), similar ones and a draw of the others.
# KCNH2 WT inh: KCNH2 (human, wildtype) channel inhibition; 340,000 tested, 0.37% active; U2OS, BacMam KCNH2, thallium flux FluxOr; stronger effect = lower value; activity change, % at 1.84 µM; Q12809;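 active = maximum activity change below -70%; inconclusive = maximum activity change between -70% and -50%; inactive = maximum activity change above -50%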
# Target sequence (Q12809 whole entry, looked up): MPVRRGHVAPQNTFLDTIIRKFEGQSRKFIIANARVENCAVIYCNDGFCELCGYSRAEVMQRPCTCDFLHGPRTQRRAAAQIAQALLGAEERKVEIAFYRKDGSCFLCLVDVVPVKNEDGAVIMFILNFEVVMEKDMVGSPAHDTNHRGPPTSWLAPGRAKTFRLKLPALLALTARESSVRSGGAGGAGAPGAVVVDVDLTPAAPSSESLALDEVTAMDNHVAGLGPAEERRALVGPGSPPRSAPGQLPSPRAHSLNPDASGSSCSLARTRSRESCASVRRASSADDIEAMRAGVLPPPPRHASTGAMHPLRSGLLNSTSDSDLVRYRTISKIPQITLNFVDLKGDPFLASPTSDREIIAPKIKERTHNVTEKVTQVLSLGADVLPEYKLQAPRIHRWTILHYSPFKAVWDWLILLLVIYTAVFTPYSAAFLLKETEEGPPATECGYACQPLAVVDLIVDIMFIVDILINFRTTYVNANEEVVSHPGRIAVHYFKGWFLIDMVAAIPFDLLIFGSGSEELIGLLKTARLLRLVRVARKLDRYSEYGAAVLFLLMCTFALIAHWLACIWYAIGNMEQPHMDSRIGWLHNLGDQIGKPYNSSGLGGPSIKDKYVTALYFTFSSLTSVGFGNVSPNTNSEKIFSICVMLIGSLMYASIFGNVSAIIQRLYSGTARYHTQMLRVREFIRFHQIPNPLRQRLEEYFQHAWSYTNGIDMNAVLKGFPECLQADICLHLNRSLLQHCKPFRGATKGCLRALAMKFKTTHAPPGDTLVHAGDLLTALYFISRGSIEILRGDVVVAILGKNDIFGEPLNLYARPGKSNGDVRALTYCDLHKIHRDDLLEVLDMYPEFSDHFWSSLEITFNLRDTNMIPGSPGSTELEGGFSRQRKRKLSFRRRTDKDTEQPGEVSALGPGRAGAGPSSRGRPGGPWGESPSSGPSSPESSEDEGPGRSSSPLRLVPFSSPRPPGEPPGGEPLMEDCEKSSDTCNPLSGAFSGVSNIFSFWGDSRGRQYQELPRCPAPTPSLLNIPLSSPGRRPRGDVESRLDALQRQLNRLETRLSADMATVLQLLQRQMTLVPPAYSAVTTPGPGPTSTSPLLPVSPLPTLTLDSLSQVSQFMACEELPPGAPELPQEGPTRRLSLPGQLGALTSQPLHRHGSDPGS
#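 U2OS cells transduced with wild-type KCNH2 virus are loaded with FluxOr dye for 45 min, and thallium flux is measured in kinetic reads before and after stimulation buffer. Rate constants are normalized to DMSO controls.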
# KB-V1 MDR tox: kills drug-selected multidrug resistant KB-V1 cells; KB-V1 MDR cells viability, CellTiter-Glo, 72 h; Potency, µM (highest dose often 46.1 µM), hits mostly cytotoxic; 400,000 tested, 3.4% active; also: nearly all actives have a fitted effect of over 60% in size
#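 KB-V1 cells (P-gp-expressing MDR subline of KB-3-1) in phenol-red-free DMEM with 10% FBS were exposed to library compounds over a concentration series for 72 h at 37 degrees C. Viability read by CellTiter-Glo luminescence; concentration-effect curves fitted after normalization.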
# MCF10A rereplic: DNA re-replication induction in MCF 10a cells | MCF 10A DNA re-replication, Hoechst nuclear intensity, 48 h | Potency, µM (titrated, usually from 46.1 µM), hits mostly activators | 350,000 tested, 2.9% active | AID 624296; also: nearly all actives have a fitted effect of over 50% in size
# KCNH2 3.1 block: inhibitors of human KCNH2 3.1 potassium channel isoform; U2OS KCNH2 3.1, thallium flux FluxOr; stronger effect = lower value; activity change, % (tested at about 1.8 µM); 340,000 tested, 0.95% active;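 active = maximum activity change below -70%; inconclusive = maximum activity change from -70% to -50%; inactive = maximum activity change above -50%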;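 also: thallium influx rate constant from kinetic fluorescence after stimulation buffer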
#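 Thallium flux read-out: FluxOr dye with Red40 quencher in HBSS/HEPES, 45 min at RT. Rate constants from kinetic reads were normalized to positive and negative DMSO controls. Cells: U2OS virally expressing the 3.1 isoform.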
# KB-3-1 tox: kills parental KB-3-1 adenocarcinoma cells; AID 1347075; KB-3-1 viability, CellTiter-Glo ATP luminescence, 72 h; 400,000 tested, 1.4% active; Potency, µM (series often up to 46.1 µM), usual class: cytotoxic; also: nearly all actives have a fitted effect of over 60% in size
#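 Multi-concentration cytotoxicity screen in KB-3-1 cells grown in DMEM lacking phenol red with 10% FBS. After 72 h at 37 °C with compound, ATP-dependent luminescence was recorded.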
# SW480 rerep: inducers of DNA re-replication in SW480 colon cancer cells; Potency, µM (doses to about 46.1 µM), most hits filed as activators; SW480 DNA re-replication, Hoechst DNA content imaging, 48 h; 340,000 tested, 1.8% active; also: nearly all actives have a fitted effect of over 55% in size
#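 Cells (250 per well) received 23 nL compound or DMSO by pin tool and were kept 48 hr at 37 C, 5% CO2. Nuclei were then stained with Hoechst for 40 min and scanned for DNA content.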
# Numbers stand for hits; n = inactive; u = inconclusive; x = not tested or not shown; ! = a repeat was not active; [ ] = another dose, or the depositor's remark. Unless noted, calls follow the shape of the dose curve; as a rule, active = well fitted curve in the direction sought with a large enough effect; inconclusive = small, poorly fitted or top-dose-only effect, or another doubt; inactive = no such curve, though single readings can be large; an effect the other way counts as inactive or inconclusive.
SMILES,KCNH2 WT inh,KB-V1 MDR tox,MCF10A rereplic,KCNH2 3.1 block,KB-3-1 tox,SW480 rerep
O=c1ncccn1C1OC(CO)C(O)C1O (stereo unspecified),x,n,x,x,n,x
COC(=O)c1sc2ccccc2c1NC(=O)c1ccc(S(=O)(=O)N2CCCCC2C)cc1 (stereo unspecified),n,16.4µM,n,n,n,n
CCn1c(SCC(=O)c2[nH]c(C)c(C(C)=O)c2C)nnc1-c1cccs1,n,2.6µM,n,n,u,n
CN(C)c1ccc(/C=C/c2cc[n+](C)cc2)cc1,n,n,u,n,23.1µM,u
COCC(=O)NNC(=O)c1ccc(OC)cc1,n,n,n,n,n,n
O=c1c(Cc2ccccc2)c(O)ccn1Cc1ccc2c(c1)OCO2,x,n,u,n,n,n
O=S(=O)(Nc1ccc(-c2cn3c(n2)SCC3)cc1)c1cc(F)ccc1F,n,n,x,n,n,x
CC(C)CNC(=O)c1cccc(NC(=O)Cc2ccc(Br)cc2)c1,n,3.3µM,n,n,u,1.5µM
C#Cc1ccc(CN2CCC(Oc3cc(C(=O)NC4CC4)ccc3OC)CC2)cc1,-99.4,n,n,-103.4,n,n
Nc1nc(Sc2ccc([N+](=O)[O-])c3nonc23)c2[nH]cnc2n1,n,u,u,n,2.06µM,u
N=c1c(C(=O)NC2CCCCC2)cc2c(=O)n3ccccc3nc2n1Cc1ccco1,n,n,u,n,n,21µM
CCOc1ccc(-c2cn3c(n2)sc2cc(C(=O)NCCCN4CCCCC4)ccc23)cc1,x,21µM,x,x,u,x
Cc1nc2ncnn2c(Nc2ccc3c(c2)OCO3)c1Cc1ccccc1,n,16.4µM,n,x,u,n
Cc1csc(Sc2nc3c(c(=O)[nH]c(=O)n3C)n2CCCc2ccccc2)n1,n,4.1µM,n,n,u,n
COc1ccccc1CNS(=O)(=O)CCNCCc1ccccc1,n,n,21µM,n,n,n
CCc1c(C)sc(NC(=O)c2cc(-c3cc(OC)ccc3OC)on2)c1C#N,n,u,2.6µM,n,n,n
COc1ccc(NS(=O)(=O)c2ccc(NC(=O)c3ccc(N(C)S(C)(=O)=O)cc3)cc2)c(OC)c1,n,n,n,n,4.61µM,n
O=[N+]([O-])/C(Cl)=C(/NCCO)C(Cl)=C(Cl)Cl,n,u,n,n,n,n
O=C(c1ccccc1Oc1ccc(C(F)(F)F)cc1[N+](=O)[O-])N1CCOCC1,n,n,n,n,n,n
CCC(=Cc1ccccc1OC)c1ccncc1,n,n,u,n,n,n
Cc1ccc(NC(=O)Nc2ccc(F)c(Cl)c2)cc1,n,n,n,n,n,n
Cc1ccc(-n2nc(-c3ccc(OC(F)(F)F)cc3)cc2N)cc1C,n,n,n,n,n,n
CN(C(=O)COC(=O)c1nc(Cl)c(Cl)c(Cl)c1Cl)C1CCS(=O)(=O)C1 (stereo unspecified),n,u,3.66µM,n,u,u
Cc1[nH]c2ccccc2c1C(=O)CSc1n[nH]c(N)n1,n,n,n,n,u,n
Cc1nc(-c2ccccc2)sc1-c1n[nH]c(=S)n1C,n,u,n,n,n,23µM
SMILES,KCNH2 WT inh,KB-V1 MDR tox,MCF10A rereplic,KCNH2 3.1 block,KB-3-1 tox,SW480 rerep
CCCN(CC(=O)Nc1ccccc1C)C(=O)c1ccc(COc2ccccc2)cc1,n,u,n,n,n,n
Nc1cc2ccncc2c2ccccc12,n,u,20.6µM,n,n,u
c1ccc(CCc2nn3c(Cn4cnc5ccccc54)nnc3s2)cc1,n,18µM,n,n,u,n
Cc1ccc(-c2nc3ccccc3s2)cc1NC(=S)NC(=O)c1ccccc1,n,n,13µM,n,n,n
Cc1cc(N2CCOCC2)ccc1/C=C1\NC(=O)N(Cc2ccccc2F)C1=O,x,u,5.17µM,n,n,n
O=C(Nc1c(C(=O)c2ccc(Cl)cc2)oc2ccccc12)c1cc(=O)c2ccccc2o1,x,u,x,x,n,x
CCN(CC)S(=O)(=O)c1ccc(C(=O)Nc2nc3c(Cl)cc(Cl)cc3s2)cc1,x,n,x,x,21µM,x
Cc1ccnc(NC(=O)c2cccc(S(=O)(=O)N3CCOCC3)c2)c1,n,n,n,n,n,n
O=C(C1=C[C@@H](c2coc3ccccc3c2=O)C[C@@H](OCc2ccc(CO)cc2)O1)N1CCCCCCC1,n,n,1.3µM,n,n,n[9.22 µM]
COc1cc(CN2CCN(C(=O)CC(C)C)CC2)c([N+](=O)[O-])cc1OC,n,u,n,n,n,n
Cn1ncc(Cl)c1C(=O)NCc1ccc(Cl)cc1,n,3.7µM,n,n,u,u
Oc1ccc(Cl)cc1C1C=C(c2ccc3c(c2)OCO3)NC(c2ccc(C(F)(F)F)cc2)N1 (stereo unspecified),x,n,x,x,u,x
CCC(C)(C(=O)NC1CCCCC1)N(Cc1cccs1)C(=O)Cc1cccs1 (stereo unspecified),n,13µM,n,n,n,n
O=C(CN1C(=O)COc2ccc(S(=O)(=O)N3CCCCCC3)cc21)N1CCN(c2cccc(Cl)c2)CC1,x,u,x,x,n,x
Cc1cc(N2C(=O)C(O)=C(C(=O)c3cc4ccccc4o3)C2c2cccc(Cl)c2)no1 (stereo unspecified),n,n,u,n,n,u
COc1ccc(/C=N/NC(=O)c2sccc2C)c2ccccc12,n,n,12µM,n,n,u
COc1ccc(-c2cc(C(F)(F)F)nc(S(=O)(=O)CCC(=O)N3CCOCC3)n2)cc1,n,u,8.2µM,n,u,u
COC(=O)C1C(O)=C(C=Nc2ccccc2)C(=O)CC1(C)C (stereo unspecified),n,n,n,n,n,n
C[C@@]12C(=O)Nc3ccc(F)cc3C(=O)N1[C@H]1c3cc(Cl)ccc3OC[C@@H]1[C@@H]2c1ccccc1,n,n,18.4µM,u,u,20.6µM
COc1ccc(COc2cc(-c3cccc(OC)c3)nc3ccc(NC(C)=O)cc23)cc1,n,n,n,n,n,u
CCOC(=O)c1cnc2c(CC)cccc2c1NCCCN1CCOCC1,n,n,n,-74,n,n
